Test [1] can be described thus: qHTS assay to identify small molecule antagonists of the estrogen related receptor (ERR) signaling pathway from Tox21 library - cell viability counter screen (AID 1224834). Also: nearly all actives have a fitted effect of over 30% in size. Summed up:
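Viability readout (CellTiter-Fluor fluorescence, 30 min at 37 C) multiplexed with the ERR assay; cells treated 17.5 h at 37 C with compounds delivered in DMSO.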

The target in test [2] is Luciferin 4-monooxygenase (Photinus pyralis) (UniProt P08659). Put plainly: qHTS assay to identify small molecule inhibitors of firefly luciferase (AID 1224835). Also: nearly all actives have a fitted effect of over 25% in size. Summed up: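 Quantitative HTS format; KM concentrations of both substrates. Purified P. pyralis FLuc activity quantified from luminescence images.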
Sequence of Luciferin 4-monooxygenase (Photinus pyralis) (P08659 whole entry, looked up): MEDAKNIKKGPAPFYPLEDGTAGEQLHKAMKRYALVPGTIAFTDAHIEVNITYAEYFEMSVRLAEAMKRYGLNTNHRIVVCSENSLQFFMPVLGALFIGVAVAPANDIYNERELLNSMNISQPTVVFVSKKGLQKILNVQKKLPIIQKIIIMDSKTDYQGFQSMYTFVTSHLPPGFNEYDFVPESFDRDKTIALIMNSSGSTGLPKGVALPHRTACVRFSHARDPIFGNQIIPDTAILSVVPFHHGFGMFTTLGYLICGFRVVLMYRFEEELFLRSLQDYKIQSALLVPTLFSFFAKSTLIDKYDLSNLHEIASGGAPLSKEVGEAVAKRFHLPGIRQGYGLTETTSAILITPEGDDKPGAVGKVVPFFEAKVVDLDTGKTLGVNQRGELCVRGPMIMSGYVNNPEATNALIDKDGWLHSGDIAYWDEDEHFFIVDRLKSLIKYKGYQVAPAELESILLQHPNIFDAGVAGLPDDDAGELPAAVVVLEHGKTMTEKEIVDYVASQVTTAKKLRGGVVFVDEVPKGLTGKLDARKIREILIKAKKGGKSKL
Test [3] can be described thus: qHTS assay to identify small molecule agonists of the constitutive androstane receptor (CAR) signaling pathway - cell viability counter screen (AID 1224836). Also: nearly all actives have a fitted effect of over 45% in size. Summed up: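 Viability read-out: CellTiter-Fluor fluorescence after 23 h compound exposure at 37 C/5% CO2 in double-stable HepG2-CYP2B6-hCAR cells, with PK11195 present at 0.75 uM final; compounds tested in 15-point titration.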

The nature of test [4]: qHTS assay to identify small molecule antagonists of the constitutive androstane receptor (CAR) signaling pathway - cell viability counter screen (AID 1224837). Also: nearly all actives have a fitted effect of over 45% in size. In a few lines:
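Fluorescence from CellTiter-Fluor served as the viability signal. Human hepatoma HepG2 cells stably bearing hCAR and CYP2B6-2.2kb received compound plus CITCO (50 nM final) for 23 hr.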

Test [5] addresses Nuclear receptor subfamily 1 group I member 3 (Homo sapiens) (UniProt Q14994). The test can be described thus: qHTS assay to identify small molecule antagonists of the constitutive androstane receptor (CAR) signaling pathway (AID 1224838).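 Also: HepG2 cells stably expressing hCAR with CYP2B6 luciferase reporter stimulated by CITCO; nearly all actives have a fitted effect of over 40% in size.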 In a few lines: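 Quantitative HTS in double-stable HepG2-CYP2B6-hCAR cells. After 4 h plating, cells get compound (15 concentrations) and CITCO at 50 nM final, incubate 24 h at 37 C, then ONE-Glo luminescence is read.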

Test [6] has the same target. The test can be described thus: qHTS assay to identify small molecule agonists of the constitutive androstane receptor (CAR) signaling pathway (AID 1224839).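 Also: HepG2 cells stably carrying human CAR and a CYP2B6 luciferase reporter; nearly all actives have a fitted effect of over 15% in size.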 In a few lines: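 Luminescence read-out (ONE-Glo, 30 min, room temperature) from double-stable HepG2-CYP2B6-hCAR cells exposed 24 h to 15-point compound series in presence of 0.75 uM PK11195 final.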
The nature of test [7]: qHTS assay to identify small molecule antagonists of the estrogen related receptor signaling pathway with the pleiotropic PPARgamma coactivator (PGC) from Tox21 10K library - cell viability counter screen (AID 1224840; active = well fitted cell-killing curve with a large enough effect in the repeat runs, not every such curve was filed as active; also: nearly all actives have a fitted effect of over 40% in size). In a few lines:
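Compounds in DMSO, alongside positive and negative controls, were pinned onto PGC/ERR cells (2,000 per well). Exposure lasted 17.5 hours at 37 C, followed by a 30-minute CellTiter-Fluor incubation and fluorescence reading.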

The nature of test [8]: qHTS assay to identify small molecule antagonists of the estrogen related receptor signaling pathway with the pleiotropic PPARgamma coactivator (PGC) from Tox21 10K library (AID 1224841; call rule not given here; also: actives are mostly falling curves and most rising ones were filed inactive; nearly all actives have a fitted effect of over 50% in size). Summed up:
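Compound exposure ran 18 hours at 37 C in PGC/ERR cells (2,000/well) that had first rested 6 hours in a 37 C/5% CO2 incubator. Luciferase activity was then detected with One-Glo after a 30-minute room-temperature step.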

Test [9] can be described thus: qHTS assay to identify small molecule agonists of the estrogen related receptor signaling pathway with the pleiotropic PPARgamma coactivator (PGC) from Tox21 10K library (AID 1224842). Also: nearly all actives have a fitted effect of over 15% in size. Also: potency is read from the fitted curve at half-maximal effect. In a few lines:
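PGC/ERR reporter cells (NTP line) were seeded 2,000 per well, rested 6 h at 37 C/5% CO2, then pin-dosed with compounds in DMSO for 18 h at 37 C; luciferase read by One-Glo luminescence after 30 min at room temperature.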

Test [10] deals with Thyrotropin receptor (Homo sapiens) (UniProt P16473). Put plainly: qHTS assay to identify small molecule agonists of the thyroid stimulating hormone receptor (TSHR) signaling pathway (AID 1224843; calls by dose curve; also: nearly all actives have a fitted effect of over 45% in size). Summed up:
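Cell line HEK293 with TSHR; density 800/well. Exposure 30 min RT. Readout HTRF cAMP (cAMP-d2/anti-cAMP-cryptate), 1 h RT before reading.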

Test [11] is described as follows: qHTS assay to identify small molecule agonists of the hypoxia (HIF-1) signaling pathway - cell viability counter screen (AID 1224844; calls by dose curve; also: nearly all actives have a fitted effect of over 50% in size). In a few lines:
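Luminescent ATP content (CellTiter-Glo, 30 min, room temperature) served as the viability measure in HRE-bla ME-180 cells exposed to compounds for 17 hrs in low-serum medium (0.5% dialyzed FBS).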

Test [12] in a line: qHTS assay to identify small molecule agonists of the hypoxia (HIF-1) signaling pathway (AID 1224846; active = well fitted activation curve with a large enough effect in the signal ratio in the repeat runs, not every such curve was filed as active; the % refers to the signal ratio). Summed up: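 Measured by blue/green FRET after loading CCF4-AM: beta-lactamase expressed from a hypoxia response element in ME-180 cells. Test agents were delivered in DMSO and left 17 hrs; cells had been plated 5 hrs earlier in low-serum (0.5% dialyzed FBS) medium.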
Test [13] in a line: qHTS assay to identify small molecule agonists of H2AX - cell viability counter screen (AID 1224847; calls by dose curve; also: top concentration of the series differs between compounds; nearly all actives have a fitted effect of over 30% in size). Summed up:
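CHO-K1 wt, 1000 cells/well, o/n 37C; cpds 15 conc, 3 h 37C, 0.76% DMSO; CellTiter-Glo, 30 min RT, luminescence.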

Test [14] in a line: qHTS assay to identify small molecule antagonists of the estrogen related receptor (ERR) signaling pathway from Tox21 library (AID 1224848). Also: nearly all actives have a fitted effect of over 50% in size. Summed up: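 Screening used an ERR reporter line supplied by NTP, exposed for 18 h at 37 C to library compounds delivered in DMSO. Signal was luciferase luminescence developed with ONE-Glo at room temperature for 30 min.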
Test [15] is described as follows: qHTS assay to identify small molecule agonists of the estrogen related receptor (ERR) signaling pathway from Tox21 library (AID 1224849; calls by dose curve; also: nearly all actives have a fitted effect of over 15% in size). Conditions: ERR reporter cell line, ONE-Glo luciferase, 18 h; at 92.4 µM (top of the series) unless noted. In a few lines: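 We plated ERR reporter cells, waited 6 h, added compounds in DMSO by pin tool and incubated them 18 h at 37 C. ONE-Glo was then added and luminescence read after 30 min.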

Test [16] in a line: qHTS RealTime-Glo MT Cell Viability Assay in HepG2 cells - 24 hour (AID 1224867). Also: nearly all actives have a fitted effect of over 50% in size. Summed up: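 Cell number in HepG2 cultures estimated from NanoLuc luminescence generated by metabolic reduction of a prosubstrate by living cells. The homogeneous, nonlytic format allowed repeated reads at 0, 8, 16, 24, 32 and 40 h of compound exposure.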
The nature of test [17]: qHTS RealTime-Glo MT Cell Viability Assay in HEK293 cells - 32 hour (AID 1224868). Summed up:
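Homogeneous bioluminescent viability format in HEK293 cells (600 cells/well). Following 5 h at 37 C/5% CO2, 23 nL compound was pintooled; the signal was measured repeatedly during 40 h incubation.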

The nature of test [18]: A CellTox Green Cytotoxicity Assay to monitor cytotoxicity in HEK293 cells - 0 hour (AID 1224869). Also: nearly all actives have a fitted effect of over 50% in size. Summed up: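 Each value comes from one timepoint of a single continuous run in which HEK293 cells with CellTox Green were exposed to compound for up to 40 h at 37 C, dye fluorescence rising with cell death.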
Test [19] is described as follows: qHTS assay to identify small molecule agonists of the estrogen related receptor signaling pathway with the pleiotropic PPARgamma coactivator (PGC) (AID 1224823). Summed up: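 PGC/ERR reporter cells seeded 6 h, then exposed to compounds (23 nL in DMSO) for 18 h at 37 C. One-Glo luciferase luminescence read after 30 min at room temperature.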
A short description of test [20]: qHTS assay to identify small molecule agonists of H2AX (AID 1224845; active = well fitted activation curve with a large enough effect in the signal ratio in the repeat runs, not every such curve was filed as active; the % refers to the signal ratio). In a few lines: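 Wild-type CHO-K1 cells plated overnight, then exposed 3 hr at 37C to compounds at 15 concentrations (0.76% DMSO). Lysed, then HTRF anti-pH2AX(S139)-cryptate/anti-H2AX-d2 detection after 24 hr at room temperature; emissions 665 and 620 nm.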

Results filed as inconclusive are left out. The source made the active and inactive calls. Unless noted, calls follow the shape of the dose curve; as a rule, active = well fitted curve in the direction sought with a large enough effect in the repeat runs; inconclusive = weak or mixed curves; inactive = no such curve, though single readings can be large; an effect the other way counts as inactive or inconclusive.
% is scaled to controls: 0 for no effect and ±100 for the full control effect.

Sequence of Thyrotropin receptor (Homo sapiens) (P16473 whole entry, looked up): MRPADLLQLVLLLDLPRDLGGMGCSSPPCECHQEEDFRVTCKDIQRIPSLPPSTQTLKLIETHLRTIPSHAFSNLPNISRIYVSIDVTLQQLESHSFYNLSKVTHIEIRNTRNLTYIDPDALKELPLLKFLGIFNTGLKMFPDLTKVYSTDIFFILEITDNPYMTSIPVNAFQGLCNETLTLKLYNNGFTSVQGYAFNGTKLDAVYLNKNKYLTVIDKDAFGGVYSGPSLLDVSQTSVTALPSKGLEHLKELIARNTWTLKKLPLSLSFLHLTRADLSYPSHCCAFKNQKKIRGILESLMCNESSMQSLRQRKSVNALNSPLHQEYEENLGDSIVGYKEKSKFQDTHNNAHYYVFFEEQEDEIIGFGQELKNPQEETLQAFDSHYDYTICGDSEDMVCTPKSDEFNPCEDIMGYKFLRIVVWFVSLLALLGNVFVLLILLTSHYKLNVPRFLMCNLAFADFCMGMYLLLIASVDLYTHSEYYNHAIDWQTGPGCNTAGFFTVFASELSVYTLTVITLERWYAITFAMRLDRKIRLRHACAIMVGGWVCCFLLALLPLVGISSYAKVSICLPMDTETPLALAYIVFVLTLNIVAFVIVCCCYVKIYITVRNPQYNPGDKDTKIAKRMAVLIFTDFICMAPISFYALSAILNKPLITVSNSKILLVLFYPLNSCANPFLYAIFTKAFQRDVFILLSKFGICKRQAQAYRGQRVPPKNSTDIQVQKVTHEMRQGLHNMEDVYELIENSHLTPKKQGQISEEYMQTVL
Sequence of Nuclear receptor subfamily 1 group I member 3 (Homo sapiens) (Q14994 whole entry, looked up): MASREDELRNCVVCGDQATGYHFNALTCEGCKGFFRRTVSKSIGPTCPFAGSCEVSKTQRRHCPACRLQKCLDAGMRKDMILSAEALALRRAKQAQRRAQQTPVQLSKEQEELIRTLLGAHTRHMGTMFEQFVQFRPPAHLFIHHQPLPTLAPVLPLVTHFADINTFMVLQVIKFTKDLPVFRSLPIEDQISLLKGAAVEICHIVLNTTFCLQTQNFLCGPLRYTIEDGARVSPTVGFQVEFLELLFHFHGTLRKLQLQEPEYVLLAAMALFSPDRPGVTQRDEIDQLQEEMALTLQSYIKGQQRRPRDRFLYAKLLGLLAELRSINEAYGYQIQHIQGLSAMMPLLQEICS

For `O=C(O)CN1C(=O)c2cccc3cccc(c23)C1=O`, the Potency result in test [1], in test [2], in [3], in [4], in test [5] and in test [6] was “inactive” in each case. For the same compound, the Potency entry in test [7], in [8], in test [9], in [10], in [11] and in [13] was “inactive” throughout. For the same compound, the Potency entry in test [14], in test [16], in test [17] and in test [18] was “inactive” each time. Besides, the result in [12] was inactive. Moreover, the activity change, positive = activation in test [15] was 3.18% [at 42.5 µM] (inactive).
Regarding `CC(CCc1ccc(O)cc1)NCCc1ccc(O)c(O)c1` (stereo not drawn), the outcome in [19] and in test [12] was inactive. The Potency entry in test [1], in test [2], in test [3], in test [4], in test [8] and in [9] was “inactive” throughout. Further, the Potency entry in test [10], in test [11], in test [13], in test [14], in test [16] and in test [17] was “inactive” throughout. Moreover, in test [18], the Potency result is “inactive”. Moreover, the activity change, positive = activation in [15] is -12.3% [at 42.5 µM] (inactive).
As to `CCCCCCCCCCCCCC(=O)OCC(O)CO` (stereo not drawn), the Potency result in test [1], in [2], in test [3], in [4], in test [5] and in test [6] was “inactive” throughout. Further, the Potency result in [7], in test [8], in [9], in test [10], in test [13] and in [14] was “inactive” each time. Besides, the Potency entry in test [16] and in [17] was “inactive” each time. In addition, the compound was classed as inactive in [12]. Also, the activity change, positive = activation in test [15] was 1.85% (inactive).
Regarding `CC(C)Cc1ccc(CC(=O)O)cc1`, the Potency result in test [1], in test [2], in [3], in test [4], in test [5] and in test [6] was “inactive” each time. For the same compound, the Potency result in [7], in test [8], in [9], in test [11], in test [20] and in test [13] was “inactive” each time. The Potency result in test [14], in test [16] and in [17] was “inactive” in each case. Besides, the outcome in [12] was inactive. In addition, the activity change, positive = activation in test [15] was -10.3% [at 42.5 µM] (inactive).
As for `CCC1CCC(CCC(=O)O)C1` (stereo not drawn), the Potency entry in [1], in test [2], in [3], in [4], in test [5] and in test [6] was “inactive” in each case. Moreover, the Potency result in test [7], in [8], in test [9], in test [10], in test [11] and in test [20] was “inactive” each time. For the same compound, the Potency entry in test [13], in test [14], in test [16] and in [17] was “inactive” in each case. The result in test [12] was inactive. The activity change, positive = activation in test [15] was -14.4% (inactive).
For the compound `Nc1c(Cl)cc(Cl)cc1[N+](=O)[O-]`, the Potency result in test [1], in test [2], in test [3], in test [4], in test [5] and in [6] was “inactive” in each case. The Potency entry in test [7], in test [8], in test [10], in [11], in [20] and in test [14] was “inactive” in each case. The Potency entry in test [16], in [17] and in test [18] was “inactive” throughout. For the same compound, the Potency in test [9] was 5.45 µM (active). Besides, the compound was called inactive in [12]. Further, the activity change, positive = activation in test [15] is -2% (inactive).

Values taken from PubChem BioAssay (Tox21).
